Here are results for 51 molecules from ChEMBL document CHEMBL4513216, “Probing the Open Global Health Chemical Diversity Library for Multistage-Active Starting Points for Next-Generation Antimalarials” (ACS Infect Dis, 2020).

SMILES strings stand for the structures. The campaign covered roughly 68,000 compounds. About 2,700 (4%) showed an effect of 50% or more. Shown is part of a subset that was picked to be rich in strong results.

In the assay the test system is Plasmodium berghei. The assay is described as follows: Screen against P. berghei liver stage (PbLuc), transformed with Luciferase, at 2uM. Type of assay: functional, HepG2. The following applies: tested at 2 uM.
On to `c1ccc(COc2ccccc2CNC2CCc3ncnn3C2)cc1` (stereo unspecified), for which the INHIBITION is 11.95%. Turning to `CN(C)C(=O)CN1CCC2(CCN(C(=O)N(C)C)CC2)C1=O`, the INHIBITION is 54.01%. The result for `CC(C)=CCC/C(C)=C/CN1CCN(C)C2(CCNC(=O)CC2)C1` (stereo unspecified) reads 43.94%. The result for `NC(=O)C(CNC(=O)Cc1ccc(F)cc1)Cc1ccc(F)cc1` (stereo unspecified) reads -39.58%. Turning to `Cc1ccc(CN2CCCn3c(nc(Cn4ccnc4)cc3=O)C2)o1`, the INHIBITION was 33.97%. With `CC(Cn1ccnc1)NC(=O)N1CCN(Cc2ccco2)CC1` (stereo unspecified), the INHIBITION is recorded as 32.64%. With `CC(C)N1CCN(c2ccc3ccc(C(=O)NC4CCCC4)cn23)CC1` the figure was 50.17%; with `Cc1cccc(N(CCC(N)=O)CC(=O)Nc2ccccc2)c1`, 50.31%. The result for `COc1cccc(CN2CCC3(CCN(c4ncc(C)cn4)CC3)C2)c1` reads 13.26%.

Consider `COC(=O)N1CCCC(NC(=O)NCc2ccc(C)nc2)C1` (stereo unspecified), for which the INHIBITION is given as 22.07%. For `c1ccc(Oc2cccc(OC34CCCN(CC3)C4)c2)cc1` (stereo unspecified), the INHIBITION is listed as 43.72%. With `Cc1n[nH]c(C)c1C1CCCN1C(=O)c1cc(Br)c[nH]1` (stereo unspecified) the figure was 56.21%; with `CN1CC(=O)N(c2cnn(C)c2)CC12CCN(Cc1nccn1C)C2` (stereo unspecified), 8.65%; with `CC(=O)Nc1nc(C(=O)N2CCCC(n3ccnc3)C2)cs1` (stereo unspecified), 18.46%. The result for `COc1ncccc1NC(=O)N1CCCC1c1cc(C)no1` (stereo unspecified) reads 29.19%. The result for `NC1CC(C(F)(F)F)=NC=C1c1ccc(Cl)cc1` (stereo unspecified) reads -19.36%; that for `Cc1nc(C)n(CC2CN(CCc3ccccc3Cl)CCO2)n1` (stereo unspecified), -7.08%.

As to `CN1CCN(CC(NCc2ccc(F)c(F)c2)c2ccccc2)CC1` (stereo unspecified), the INHIBITION was 12.57%. On to `COC(=O)[C@@H]1Cc2ncn(C)c2CN1S(=O)(=O)c1ccc(OC)cc1`, for which the INHIBITION came out at 47.42%. With `COc1cccc(C(=O)N2CCOCC2CN(C)C)c1OC` (stereo unspecified) the figure was 31.55%; with `CCOC(=O)C1CCN(C(=O)Cn2ccc3cc(Br)ccc32)CC1`, 21.14%; with `CSC1(CNC(=O)NC(C)c2ccc(F)cc2)CCOCC1` (stereo unspecified), 51.43%. The result for `Cc1noc(C)c1CN1CCc2ncnc(-c3ccoc3)c2CC1` reads -15.88%; that for `Cc1cc(C)cc(NC(=O)Nc2c(O)c3ccccc3oc2=O)c1`, 19.49%; that for `CCN(CCNC(=O)Nc1nnc(C)s1)C(=O)OC(C)(C)C`, 57.98%. As to `CN(C)C(=O)COCc1cncc2c1CCN(Cc1cnn(C)c1)C2`, the INHIBITION is given as 14.91%. The result for `CCn1cnnc1CNC(=O)N1CCC(C)CC1` reads 56.4%. Regarding `CC1=C[C@@H](CC#N)[C@H](C(C)C)C[C@H]1CC(=O)N1CCN(CCO)CC1`, the INHIBITION is recorded as -3.1%.

For `CSc1nccc(NCc2cc3n(n2)CCCN(C(=O)C2CCC2)C3)n1`, the INHIBITION is -36.65%. The result for `COc1c(C2CCCN2Cc2nccn2C)c(C)nn1C` (stereo unspecified) reads 56.47%; that for `CCOc1ncccc1Cn1cc(-c2nccn2C)nn1`, -3.38%. With `O=C(NC1CC1)C1CN(c2nc3ccccc3s2)CCN1` (stereo unspecified) the figure was -17.07%; with `CC1CCC(O)(CN2CCN(CCNC(=O)C3CCC3)CC2)CC1` (stereo unspecified), -81.41%; with `COc1ccccc1-n1cc(C(=O)NCCCn2ccnn2)cn1`, 32.73%. The result for `O=C(c1cnccn1)N1C[C@@H]2CN(Cc3cccnc3)CCO[C@@H]2C1` reads 0.54%. Turning to `CC(C)N(C(=O)CCc1ccco1)C1CCOCC1`, the INHIBITION worked out at 76.6%. With `Cn1cc(CN2CC3(CCN(C(=O)c4cscn4)C3)C2)cn1` the figure was -9.1%; with `Cc1noc(C(C)C)c1C(=O)NCCCN1CCCC1`, -75.02%. Take `COc1ccccc1C(=O)N1Cc2cc(C)ccc2OCC1CN(C)C` (stereo unspecified): the INHIBITION is on record as -71.28%. The result for `CN(Cc1ccco1)C[C@@H]1OC[C@H]2CN(Cc3nccs3)CC[C@H]21` reads 59.03%.

Regarding `COc1ccc(C(=O)NCCCNc2ncccn2)cc1F`, the INHIBITION was 5.28%. For the molecule `COc1c(F)ccc(C(=O)N2CC[C@H](CO)[C@@H](O)C2)c1F`, the INHIBITION is recorded as -15.37%.

Regarding `Cn1nccc1-c1nc2c(cc1C(=O)O)CCN(C(=O)C1CC1)CC2`, the INHIBITION is on record as -28.2%. With `Cc1nc(C2CCCN(C(=O)c3cccc4c3OCO4)C2)no1` (stereo unspecified) the figure was 27.31%. The result for `Cn1cc(CN2CCO[C@@H]3CN(Cc4ccoc4)C[C@@H]3C2)cn1` reads -0.35%. With `Cc1ccc(C2COCCN2C(=O)c2ccc(F)c(F)c2)o1` (stereo unspecified) the figure was 70.24%; with `CCN1CCN(C)C2(CCN(Cc3ccsc3)CC2)C1=O`, 38.64%. Turning to `O=C(c1ccc(F)cc1)N1CCC2(CCN(Cc3ccccn3)C2=O)C1` (stereo unspecified), the INHIBITION was 11.6%.

As to `CC(C)CCN(C(=O)c1cc2c([nH]c1=O)CCCC2=O)C1CC1`, the INHIBITION is listed as 0.12%.

Consider `Cc1cnc(CN(C)C2CCN(CC(=O)Nc3nccs3)C2)o1` (stereo unspecified), for which the INHIBITION was 23.24%. Consider `CC(=O)Nc1nc(COc2nc(C)no2)cs1`, for which the INHIBITION came out at -4.89%.
